Test results published in PubChem BioAssay (NCATS).
Where “and” joins values, the source holds several entries; their conditions need not be identical. Equal entries are not always repeated. Records with an inconclusive call do not appear. A structure can be active in one record and inactive in another. Calls of active or inactive are those of the source. Calls follow the shape of the dose curve; as a rule, active = well fitted curve in the direction sought with a large enough effect; inconclusive = small, poorly fitted or top-dose-only effect, or another doubt; inactive = no such curve, though single readings can be large; an effect the other way counts as inactive or inconclusive.

How the values were obtained:
[1] = Viability qHTS for spleen associated tyrosine kinase inhibitor (SYKi) naive MV4-11 cells (AID 1963823); also: nearly all actives have a fitted effect of over 40% in size
How it was run: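 Seeding of 500 SYKi-naive MV4-11 cells per well onto pre-dispensed compounds preceded a 72 hr incubation at 37 C. Luminescent CellTiter-Glo signal, read after 10 min at room temperature, reflected viable cells.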

[2] = Viability qHTS for spleen associated tyrosine kinase inhibitor (SYKi) drug resistant MV4-11 cells (AID 1963824); also: nearly all actives have a fitted effect of over 35% in size
How it was run: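 SYK-inhibitor-resistant MV4-11 AML cells were seeded at 500 per well onto compound and cultured 72 hours (37 °C, 5% CO2). CellTiter-Glo was then added, and after 10 min at room temperature, luminescence gave viability.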

[3] = Quantitative highthroughput screen to assess conditional lethalithy of P12 Ichikawa cells grown in RPMI1640 with dialyzed fetal bovine serum (RPMI+ds) (AID 1963880); conditions: Potency: P12-Ichikawa viability; also: nearly all actives have a fitted effect of over 35% in size
How it was run: (§1)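 Each medium arm—HPLM with 10% dialyzed FBS, or RPMI1640 with 5 mM glucose and 10% untreated or dialyzed FBS—was screened against an 11-point, 3-fold compound titration for 48 h at 37 °C, with CellTiter-Glo luminescence as endpoint.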

[4] = Quantitative highthroughput screen to assess conditional lethalithy of SEM cells grown in Human Plasma-Like Medium with dialyzed fetal bovine serum (HPLM+ds) (AID 1963882); also: nearly all actives have a fitted effect of over 35% in size
How it was run: as §1

[5] = Quantitative highthroughput screen to assess conditional lethalithy of SEM cells grown in RPMI1640 with dialyzed fetal bovine serum (RPMI+ds) (AID 1963884); also: nearly all actives have a fitted effect of over 35% in size
How it was run: as §1

[6] = Cellular viability qHTS for adrenocortical cancer (ACC) cell line SW-13 (AID 1963989); conditions: SW-13 ACC cells viability, CellTiter-Glo, 48 h; activity (max response): stronger effect = lower value; also: nearly all actives have a fitted effect of over 65% in size;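 as to activity (max response): cells grown in serum-free medium with ITS supplement; % is scaled to controls: 0 for no effect and ±100 for the full control effect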
How it was run: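 Luminescent ATP read-out (CellTiter-Glo, 20 min at room temperature) measured metabolically competent SW-13 cells after 48 h compound treatment. Final concentrations spanned up to 46 uM; bortezomib served as positive control.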

[7] = Cellular viability qHTS for adrenocortical cancer (ACC) cell line NCI-H295R (AID 1963990); also: nearly all actives have a fitted effect of over 60% in size
How it was run: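 IC50 and maximal efficacy derive from four-parameter logistic modelling of titration curves, with reads scaled between DMSO-only wells (0%) and doxorubicin hydrochloride (100% inhibition). Compounds spanned up to 46 uM over 48 h.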
Potency is read from the fitted curve at half-maximal effect.

Question: For Cc1cc(Nc2cc(CN3CCOCC3)c3nc(C)c(Cc4ccc(Cl)cc4F)n3n2)n[nH]1, which Potency [1] is on record?
Answer: The Potency was 146 nM (active) and 148 nM (active).

Question: And the Potency [2]?
Answer: The Potency was 259 nM (active) and 235 nM (active).

Question: And the Potency [3]?
Answer: The Potency was 7.43 µM (active).

Question: And the Potency [4]?
Answer: Its Potency is 1.66 µM (active).

Question: And the Potency [5]?
Answer: The Potency was 1.48 µM (active).

Question: And the Potency [6]?
Answer: The Potency was 2.51 µM (active).

Question: And the Potency [7]?
Answer: Its Potency is 7.94 µM (active).

Question: What does the source list for CCN(CCCOc1ccc2c(Nc3cc(CC(=O)Nc4cccc(F)c4)[nH]n3)ncnc2c1)CCOP(=O)(O)O?
Answer: Potency [1]: 23.1 nM (active) and 186 nM (active); Potency [2]: 58 nM (active) and 372 nM (active); activity (max response) [6]: -30.5% (inactive)

Question: For O=P(O)(O)OCC(O)CO (stereo unspecified), which Potency [1] is on record?
Answer: Its Potency is “inactive”.

Question: What about the Potency [2] of the same compound?
Answer: Its Potency is “inactive”.

Question: And the activity (max response) [6]?
Answer: The activity (max response) was 10.4% (inactive).

Question: With CCn1nc(C2CCN(C(=O)CCO)CC2)nc1-c1cnc(N)c(-c2nnc(C(C)(C)C)o2)n1 as the compound, how does the Potency [1] read?
Answer: The Potency was 5.25 µM (active).

Question: And the Potency [2]?
Answer: Its Potency is 5.25 µM (active).

Question: What about the activity (max response) [6] of the same compound?
Answer: The activity (max response) was -18.1% (inactive).

Question: For C[C@@H]1CN(CC(=O)Nc2ccc3c(c2)Cc2cccc(-c4cc(=O)cc(N5CCOCC5)o4)c2S3)C[C@H](C)O1, which Potency [1] is on record?
Answer: The Potency was 8.33 µM (active).

Question: And the Potency [2]?
Answer: The Potency was 4.68 µM (active).

Question: What about the Potency [6] of the same compound?
Answer: Its Potency is 28.2 µM (active).

Question: For Cc1c(NC(=O)c2cc(C(N)=O)nc3cc(F)ccc23)c(C(F)(F)F)nn1Cc1ccc(C#N)cc1, which Potency [1] is on record?
Answer: The Potency was “inactive and 14.8 µM (active)”.

Question: What about the Potency [2] of the same compound?
Answer: The Potency was “inactive”.

Question: And the activity (max response) [6]?
Answer: The activity (max response) was -7.79% (inactive).

Question: Which Potency [1] does the source give for CCCCN(CCCC)CCCOC(=O)c1ccc(N)cc1 here?
Answer: Its Potency is “inactive”.

Question: And the Potency [2]?
Answer: The Potency was “inactive”.

Question: What about the activity (max response) [6] of the same compound?
Answer: The activity (max response) was -3.65% (inactive).

Question: Which Potency [1] does the source give for CCC1NC(=O)c2cc(S(N)(=O)=O)c(Cl)cc2N1 (stereo unspecified) here?
Answer: The Potency was “inactive”.

Question: What about the Potency [2] of the same compound?
Answer: Its Potency is “inactive”.

Question: And the activity (max response) [6]?
Answer: Its activity (max response) is 11.8% (inactive).

Question: For CCC(=O)Nc1cccc(Oc2nc(Nc3ccc(N4CCN(C)CC4)cc3OC)ncc2Cl)c1, which Potency [1] is on record?
Answer: The Potency was 1.64 µM (active) and 2.35 µM (active).

Question: What about the Potency [2] of the same compound?
Answer: The Potency was 2.91 µM (active) and 2.35 µM (active).

Question: What about the activity (max response) [6] of the same compound?
Answer: The activity (max response) was -16.6% (inactive).

Question: Which results are given for O=S(=O)(O)c1ccc2nc(-c3ccccc3)[nH]c2c1?
Answer: Potency [1]: inactive; Potency [2]: inactive; activity (max response) [6]: -14% (inactive)

Question: Which Potency [1] does the source give for c1ccc2[nH]ccc2c1 here?
Answer: Its Potency is “inactive”.

Question: What about the Potency [2] of the same compound?
Answer: Its Potency is “inactive”.

Question: And the activity (max response) [6]?
Answer: Its activity (max response) is 10.5% (inactive).

Question: With CC(C)n1c(/C=C/[C@H](O)C[C@H](O)CC(=O)O)c(-c2ccc(F)cc2)c2ccccc21 as the compound, how does the Potency [1] read?
Answer: Its Potency is 2.63 µM (active).

Question: And the Potency [2]?
Answer: Its Potency is 1.32 µM (active).

Question: What about the Potency [6] of the same compound?
Answer: The Potency was 17.8 µM (active).

Question: Which Potency [1] does the source give for CC1=C(CC(=O)O)c2cc(F)ccc2/C1=C\c1ccc(S(C)=O)cc1 (stereo unspecified) here?
Answer: The Potency was “inactive”.

Question: And the Potency [2]?
Answer: Its Potency is “inactive”.

Question: And the activity (max response) [6]?
Answer: Its activity (max response) is 1.22% (inactive).

Question: Which Potency [1] does the source give for CC(=O)/C=C/C=C1/C2CCC(C2)C1(C)C (stereo unspecified) here?
Answer: Its Potency is “inactive”.

Question: What about the Potency [2] of the same compound?
Answer: Its Potency is “inactive”.

Question: What about the activity (max response) [6] of the same compound?
Answer: The activity (max response) was 6.09% (inactive).

Question: With CCN1CCN(c2cc(-c3ccc(F)cc3)c3c(n2)CCCCCC3)CC1 as the compound, how does the Potency [1] read?
Answer: Its Potency is “inactive”.

Question: What about the Potency [2] of the same compound?
Answer: The Potency was “inactive”.

Question: And the activity (max response) [6]?
Answer: Its activity (max response) is -1.29% (inactive).

Question: Which Potency [1] does the source give for Nc1c2ccccc2nc2ccccc12 here?
Answer: Its Potency is 2.99 µM (active).

Question: What about the Potency [2] of the same compound?
Answer: Its Potency is 3.76 µM (active).

Question: And the Potency [6]?
Answer: The Potency was 7.31 µM (active).

Question: With NC(=NCCCCCCN=C(N)/N=C(\N)Nc1ccc(Cl)cc1)/N=C(\N)Nc1ccc(Cl)cc1 as the compound, how does the Potency [1] read?
Answer: The Potency was 5.31 µM (active) and 1.84 µM (active).

Question: And the Potency [2]?
Answer: The Potency was 2.99 µM (active) and 1.64 µM (active).

Question: What about the Potency [6] of the same compound?
Answer: The Potency was 5.17 µM (active).

Question: For CCOC(=N)c1nc2ccc3ncnc(Nc4cc(F)c(F)cc4Cl)c3c2s1, which Potency [1] is on record?
Answer: Its Potency is 7.42 µM (active).

Question: And the Potency [2]?
Answer: Its Potency is 7.42 µM (active).

Question: What about the activity (max response) [6] of the same compound?
Answer: The activity (max response) was -16.7% (inactive).

Question: Which Potency [1] does the source give for C[C@@H](C(=O)Nc1ccc(Cl)cc1)C1CCC(c2ccnc3ccc(F)cc23)CC1 (stereo partly specified) here?
Answer: Its Potency is 18.6 µM (active).

Question: And the Potency [2]?
Answer: Its Potency is 14.8 µM (active).

Question: What about the Potency [6] of the same compound?
Answer: Its Potency is 25.1 µM (active).

Question: With C=C1C(=O)OC2/C=C(/C)CC/C=C(/C)CCC12 (stereo unspecified) as the compound, how does the Potency [1] read?
Answer: The Potency was 8.33 µM (active).

Question: And the Potency [2]?
Answer: Its Potency is 5.25 µM (active).

Question: And the activity (max response) [6]?
Answer: The activity (max response) was -9.66% (inactive).

Question: With CCC(=O)O[C@]1(C(=O)CCl)[C@@H](C)C[C@H]2[C@@H]3CCC4=CC(=O)C=C[C@]4(C)[C@@]3(F)[C@@H](O)C[C@@]21C as the compound, how does the Potency [1] read?
Answer: Its Potency is 4.73 µM (active) and 10.5 µM (active).

Question: What about the Potency [2] of the same compound?
Answer: The Potency was 15 µM (active) and 14.8 µM (active).

Question: What about the activity (max response) [6] of the same compound?
Answer: Its activity (max response) is -11.2% (inactive) and -16.8% (inactive).

Question: For COc1c(C)c2c(c(O)c1C/C=C(\C)CCC(=O)O)C(=O)OC2, which Potency [1] is on record?
Answer: Its Potency is 750 nM (active) and 1.32 µM (active).

Question: And the Potency [2]?
Answer: Its Potency is 473 nM (active) and 934 nM (active).

Question: What about the activity (max response) [6] of the same compound?
Answer: Its activity (max response) is -49% (inactive).

Question: For COC(=O)C1=C(C)NC(c2ncc(F)cc2F)=N[C@H]1c1ccc(F)cc1Cl, which Potency [1] is on record?
Answer: Its Potency is 20.9 µM (active).

Question: What about the Potency [2] of the same compound?
Answer: The Potency was 9.34 µM (active).

Question: And the activity (max response) [6]?
Answer: Its activity (max response) is -9.49% (inactive).

Question: With Cn1cc(-c2c[nH]c3ncnc(N4CCOCC4)c23)cn1 as the compound, how does the Potency [1] read?
Answer: Its Potency is 13.2 µM (active).

Question: And the Potency [2]?
Answer: Its Potency is 14.8 µM (active).

Question: What about the activity (max response) [6] of the same compound?
Answer: Its activity (max response) is 0.0559% (inactive).

Question: Which Potency [1] does the source give for Cc1ccc(-n2nc(C(C)(C)C)cc2NC(=O)NCc2cc(F)ccc2Oc2ccc3c(cnn3CCO)c2)cc1 here?
Answer: The Potency was 9.34 µM (active).

Question: What about the Potency [2] of the same compound?
Answer: The Potency was 10.3 µM (active).

Question: What about the Potency [6] of the same compound?
Answer: Its Potency is 17.8 µM (active).

Question: With Cc1cc(CS(=O)(=O)c2ccccc2)cc(OCc2ccc(CN3CCC[C@@H]3CO)cc2)c1 as the compound, how does the Potency [1] read?
Answer: The Potency was 16.6 µM (active).

Question: What about the Potency [2] of the same compound?
Answer: The Potency was 16.6 µM (active).

Question: And the Potency [6]?
Answer: The Potency was 28.2 µM (active).

Question: Which results are given for CCCCC(CC)COC(=O)/C=C/c1ccc(OC)cc1 (stereo unspecified)?
Answer: Potency [1]: inactive; Potency [2]: inactive; activity (max response) [6]: 1.77% (inactive)

Question: For O=C(CCOCCOCCOCCOCCC(=O)Nc1c(I)cc(I)c(C(=O)O)c1I)Nc1c(I)cc(I)c(C(=O)O)c1I, which Potency [1] is on record?
Answer: Its Potency is “inactive”.

Question: What about the Potency [2] of the same compound?
Answer: The Potency was “inactive”.

Question: And the activity (max response) [6]?
Answer: Its activity (max response) is 6.37% (inactive).

Question: For COc1cc2ncnc(Nc3ccc(O)c(Br)c3)c2cc1OC, which Potency [1] is on record?
Answer: The Potency was 1.16 µM (active) and 662 nM (active).

Question: What about the Potency [2] of the same compound?
Answer: The Potency was 1.64 µM (active) and 1.66 µM (active).

Question: What about the Potency [6] of the same compound?
Answer: The Potency was 3.55 µM (active).
